# Screening results as filed in PubChem.
# The list is not random: actives were taken first. Their share in the collection is about 8%.
# SARS PLP yeast: blocks SARS-CoV papain-like protease in a yeast assay | S. cerevisiae expressing SARS-CoV PLpro, growth rescue | Potency, µM (top dose mostly 32.9 µM), inactives show at the highest dose activity, positive = growth rescue, actives largely listed as activators | 0.19% of 330,000 active | AID 485353; calls by dose curve; further: potency means the concentration at half of the fitted maximal effect; 0% is about no effect; nearly all actives have a fitted effect of over 55% in size
# FMDV antiviral: antivirals against foot and mouth disease virus; AID 1159524; Potency, µM (series often up to 57.9 µM), inactives show at the top dose activity change, negative = inhibition, most hits filed as inhibitors; FMDV antiviral cell-based qHTS; 1.2% of 410,000 active; calls by dose curve; tested in HEK293T cells; further: read-out not given here; potency means the concentration at half of the fitted maximal effect; on the % scale 0 is the no-effect control and ±100 the full control effect; nearly all actives have a fitted effect of over 45% in size
# LASV entry inh: inhibitors of Lassa virus binding or cell entry. AID 540256. Lassa virus pseudotype entry inhibition, cell reporter. Potency, µM (highest dose often 37.9 µM), inactives show at the top dose activity change, negative = inhibition, actives largely listed as inhibitors. 1.2% of 300,000 active; calls by dose curve; tested in HEK293 cells; further: potency means the concentration at half of the fitted maximal effect; on the % scale 0 is the no-effect control and ±100 the full control effect; nearly all actives have a fitted effect of over 50% in size
# HCV inhibitor: inhibitors of hepatitis C virus infection; AID 651820; 3.4% of 340,000 active; Potency, µM (top dose mostly 41.8 µM), for inactives: top-dose activity change, negative = inhibition, actives largely listed as inhibitors; Huh7.5.1 HCVcc-Cre infection, luciferase reporter, 44 h; further: potency means the concentration at half of the fitted maximal effect; on the % scale 0 is the no-effect control and ±100 the full control effect
#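 Compounds are dispensed onto cells plated 4 h earlier at 1,000 per well, with HCVcc-Cre virus (about 0.5 moi) added next. Following 44 h of culture, luminescent signal is measured for 15 sec after 15 min with substrate at room temperature.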
# HCMV antiviral: inhibitors of human cytomegalovirus. HFF cells, HCMV-luciferase reporter, 72 h; hits give low values. 4.5% of 410,000 active. AID 1259415. activity change, negative = inhibition, % at 57.5 µM; in the data active means activity change below about -60%; inconclusive means no clear call, values can overlap the other calls; inactive means above about -39%; further: on the % scale 0 is the no-effect control and ±100 the full control effect
#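 Human foreskin fibroblasts infected with luciferase-reporter HCMV at MOI 1 PFU/cell, compounds at two doses. Luciferase measured 72 h post infection; normalized to buffer-only basal and Salinomycin (10uM) controls.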
# Marburg entry inh: blocks Marburg virus binding to or entry into cells | Potency, µM (top dose mostly 37.8 µM), for the others: at the top dose activity change, negative = inhibition, hits mostly inhibitors | Marburg virus pseudotyped entry inhibition, cell reporter | 1.8% of 300,000 active; calls by dose curve; tested in HEK293 cells; further: potency means the concentration at half of the fitted maximal effect; on the % scale 0 is the no-effect control and ±100 the full control effect
# WI-38 cytotox: counter-screen for perinucleolar compartment inhibitors: WI-38 cytotoxicity; AID 2729; 120 tested, under 10 active; shares compounds with Marburg entry inh; WI-38 normal lung fibroblasts, ATPLite luminescence ATP viability, 24 h; Potency, µM (doses to about 46.1 µM), without a hit: at the top dose activity change, negative = cytotoxicity, hits mostly inhibitors
# PNC inh conf: confirmation of perinucleolar compartment assembly inhibitors | shares compounds with Marburg entry inh | PC3M PTB-GFP, PNC prevalence imaging, 16 h | Potency, µM (highest dose often 46.1 µM), for inactives: at the highest dose activity, negative = PNC inhibition, most hits filed as inhibitors | 50% of 120 active
# PC3M caspase: counter-screen for PNC inhibitors: PC3M caspase 3/7 activation | shares compounds with Marburg entry inh | PC3M-GFP caspase 3/7 activation, luminescence, 24 h | activity change, positive = activation, % at 46.1 µM | 120 tested, under 10 active | AID 2731
# HCV inh confirm: HCV inhibition, cherry-pick confirmation; Potency, µM (top dose mostly 41.8 µM), for the others: at the highest dose activity, negative = inhibition, hits mostly inhibitors; AID 720575; shares compounds with HCV inhibitor; 78% of 640 active; HCVcc-Cre infectious virus cell assay, luciferase, inhibition; further: potency means the concentration at half of the fitted maximal effect; nearly all actives have a fitted effect of over 80% in size
# HCV cytotox: host cell cytotoxicity counter-screen for HCV inhibitors. HCV host cell line cytotoxicity counterscreen. Potency, µM (doses to about 41.8 µM), for the others: at the top dose activity change, negative = cytotoxicity, actives largely listed as inhibitors. 22% of 640 active. shares compounds with HCV inhibitor;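 further: potency means the concentration at half of the fitted maximal effect; 44 h compound exposure; on the % scale 0 is the no-effect control and ±100 the full control effect; nearly all actives have a fitted effect of over 55% in size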
# Numbers without * were called inactive; ? = inconclusive; / = no result shown; [ ] = remark or other dose. Unless noted, the call rests on the fitted dose curve; in most records, active means well fitted curve in the direction sought with a large enough effect; inconclusive means small, poorly fitted or top-dose-only effect, or another doubt; inactive means no such curve, though single readings can be large; an effect the other way counts as inactive or inconclusive.
SMILES,SARS PLP yeast,FMDV antiviral,LASV entry inh,HCV inhibitor,HCMV antiviral,Marburg entry inh,HCV inh confirm,HCV cytotox,others
CN(CCc1ccc(Cl)c(Cl)c1)CCN1CCCC1,/,-6.1%,/,/,/,/,/,/,
CCOc1cc(/C=C/C(=O)Nc2ccc(C(=O)NCCN(CC)CC)cc2)ccc1OCC(C)C,-4.1%,?,?,3.16µM*,-113.7*,18.3µM*,15.8µM*,35.3µM*,
CN(C)C(=O)Oc1ccc(-c2cn3cc(C(F)(F)F)ccc3n2)cc1,11.1%,12.0%,13.0%,3.1%,-28.4,-17.6%,/,/,
CCOC(=O)c1ccc(CN(Cc2ccccc2C)S(=O)(=O)c2ccc(F)c(C)c2)cc1,/,-8.2%,-20.2%[46.1 µM],/,-14.2,/,/,/,
NC(=S)c1cn(C2OC(CO)C(O)C2O)c2ncnc(N)c12 (centres undefined),-2.2%,?,/,0.282µM*,-99.3*,/,0.445µM*,0.445µM*,
O=C(C[C@@H]1C/C=C\C[C@@H](NC(=O)OCC2c3ccccc3-c3ccccc32)C(=O)OCCNC1=O)N[C@@H](CO)Cc1ccccc1,4.1%,-17.3%,/,1.78µM*,-7.7,/,?,-13.0%,
Cc1ccc(C2=NCCn3c2c2ccc([N+](=O)[O-])cc2[n+]3[O-])cc1,-0.8%,45.0%,/,?,17.4,/,22.3µM*,30.3%,
CCNc1nc(NCc2ccccc2)nc(SCC(N)=O)n1,1.2%,-10.9%,-16.4%[46.1 µM],-1.0%,?,-7.3%[46.1 µM],/,/,
O=c1c2ccccc2[nH]c(=S)n1Cc1ccccc1,2.8%,23.0%,-1.3%[46.1 µM],-3.7%,-12.8,21.4%[46.1 µM],/,/,
COc1ccc(CCNC(=O)C2CCN(C(=O)NC3CCCCC3)CC2)cc1,23.5%,-14.9%,-1.0%,7.9%,8.4,-0.9%,/,/,
Cn1c(=O)c2c(nc(N/N=C/c3cccnc3)n2Cc2ccc(F)cc2)n(C)c1=O,0.6%,-17.6%,?,-3.0%,-7.3,0.5%[46.1 µM],/,/,
O=C(CCn1c(=O)c2cccn2c2cccnc21)NCc1ccc(F)cc1,/,3.2%,7.8%[46.1 µM],/,-37.0,/,/,/,
CCn1c(Cl)c(C=O)s/c1=N\S(=O)(=O)c1ccccc1,-2.9%,?,/,3.16µM*,?,/,19.9µM*,11.2µM*,
CCOC(=O)CCn1nc(C)c2c(C)n(-c3ccccc3)nc2c1=O,/,-11.5%,9.1%[46.1 µM],/,27.9,-4.2%[46.1 µM],/,/,
C/C(CCc1oc2ccccc2c1-c1ccc(C)o1)=N/O,-17.8%,-18.4%,-14.1%,7.94µM*,-21.1,?,25µM*,16.0%,
COc1cc(NC(C)CCCN)c2ncccc2c1Oc1ccccc1 (centres undefined),-24.4%,-20.5%,10.9%,7.94µM*,10.7,?,19.9µM*,-18.0%,
CCC1CN(CCNC(=O)c2scc3c2OCCO3)Cc2cc(OC)ccc2O1 (centres undefined),/,27.0%,/,/,/,/,/,/,
COc1ccc(Nc2ccc3c(c2)=NC2(CCCCC2)[N+]=3[O-])cc1,-23.2%,?,?,5.01µM*,-98.0*,?,17.7µM*,15.8µM*,
CC(=O)N(C)C1=C(N2CCOCC2)C(=O)c2ccccc2C1=O,0.9%,2.51µM*,0.58µM*,0.562µM*,/,1.46µM*,/,/,WI-38 cytotox=?;PNC inh conf=?;PC3M caspase=?
COc1ccc2c(c1)CC[C@@H]1[C@@H]2CC[C@]2(C)[C@@H](NCCCCCCN3C(=O)C=CC3=O)CC[C@@H]12,/,-8.5%,/,/,/,/,/,/,
CCOC(=O)c1nnc2c(-c3ccc(Cl)cc3)c(C)nn2c1N,/,-17.4%,?,/,-25.4,16.5%[46.1 µM],/,/,
O=C(Nc1ncc(Cc2ccc(C(F)(F)F)cc2)s1)c1ccc(-c2cccc([N+](=O)[O-])c2)o1,8.0%,?,-26.2%,2.51µM*,?,?,12.5µM*,?,
CC(=O)/C(C#N)=C1\NC(=O)C(Cc2ccc(C)c(C)c2)S1 (centres undefined),-16.6%,8.8%,1.3µM*,6.5%,-95.4*,0.411µM*,/,/,WI-38 cytotox=-13.2%;PNC inh conf=7.94µM*;PC3M caspase=0.4
CCc1ccc(NC(=O)CN2C(=O)C(c3ccc(C)cc3)=NC23CCCCC3)cc1,/,-2.1%,-22.2%[46.1 µM],/,?,?,/,/,
COc1nn(-c2ccccc2)c(=O)c(Cl)c1Cl,-8.8%,14.1µM*,?,3.98µM*,-102.2*,?,8.87µM*,7.91µM*,
SMILES,SARS PLP yeast,FMDV antiviral,LASV entry inh,HCV inhibitor,HCMV antiviral,Marburg entry inh,HCV inh confirm,HCV cytotox,others
CS(=O)(=O)c1cccc(Nc2cc3c(cn2)cc(-c2ccccc2)n3Cc2ccccc2)c1,/,/,/,/,15.1,/,/,/,
CNCCOc1ccc(Cl)c(Cl)c1,0.5%,-10.5%,-41.8%[46.1 µM],?,-19.9,?,-17.5%,42.9%,
CSc1cccc(NC(=O)Cn2c3ncccc3c(=O)n2-c2ccc(C)cc2)c1,/,-5.6%,-11.3%[46.1 µM],/,-21.2,/,/,/,
CCC(=O)N(Cc1ccco1)c1nc(-c2ccccc2)cs1,-3.7%,6.2%,-13.7%,?,-4.9,-11.1%,?,28.6%,
COc1cc(NC(=O)c2ccc(COc3ccccc3Br)o2)cc(OC)c1OC,-3.7%,-23.7%,?,5.01µM*,20.3,-18.9%,11.2µM*,0.7%,
CCC(C)C(=O)O[C@@H]1[C@H](OC(C)=O)c2c(ccc3ccc(=O)oc23)OC1(C)C (some centres undefined),/,/,/,/,-33.2,/,/,/,
CCC[n+]1c(C)sc2c3c(ccc21)CCCC3,-1.2%,?,?,7.08µM*,/,?,25µM*,30.2%,
COc1ccc(CCNc2ncnc3c2nnn3C)cc1,/,-39.5%,?,/,-31.7,/,/,/,
CCN1C(=NCCCCO)N[C@@H](c2ccccc2)C(C(=O)OC)=C1C,-11.1%,/,/,/,/,/,/,/,
CCN(CC)S(=O)(=O)c1cccc(NC(=O)/C=C/c2ccc([N+](=O)[O-])cc2)c1,11.1%,-23.2%,-9.1%,?,-15.0,-0.5%,/,/,
CCC(=NCc1cc(OC)cc(OC)c1)c1c(O)n(C)c(=O)n(C)c1=O,3.3%,?,?,6.31µM*,-89.9*,20.6µM*,/,/,WI-38 cytotox=7.4%;PNC inh conf=?;PC3M caspase=-10.3
